# Experimental data reported in PubChem BioAssay (EPA / NIEHS).
# Where “and” joins values, the source holds several entries; their conditions need not be identical. Equal values may be shown once. Inconclusive results are not listed. More than one record can exist for a structure, and the calls need not agree. Calls of active or inactive are those of the source. How the source made its calls: active means hit-call score of the fitted dose curve at least 0.9, where 1 is the maximum; inconclusive means response in the unintended direction; inactive means score below 0.9.
# Assay: CCTE_Shafer_MEA_dev_LDH: CCTE's Lactate Dehydrogenase Assay for Cytotoxicity in the Neural Network Formation Assay, Shafer Lab (AID 2284068);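 further: exposure for twelve days from plating with re-dosing on DIV 5 and 9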
# Procedure: CCTE_Shafer_MEA_dev assay is conducted using Axion Biosystems 48 well microelectrode array (MEA) plates and Maestro recording system. Each well of the MEA plate contains a grid of 16 microelectrodes embedded in the culture surface. Electrically active cells, such as neurons, can be cultured over the electrodes, and electrical activity in these cells can be recorded extracellularly. The spontaneous firing of neurons is captured from each electrode on a microsecond timescale providing both temporally and spatially precise data. […] The CCTE_Shafer_MEA_dev assay uses primary cultures of rat cortical neurons. Recordings are made on days post-plating 5, 7, 9 and 12. As these cultures mature over time, neural networks develop functional activity and form cohesive networks in which electrical activity can be highly coordinated. CCTE_Shafer_MEA_dev_LDH is 1 of 19 assay components of the CCTE_Shafer_MEA_dev assay. It measures the lactate dehydrogenase enzyme activity using spectrophotometry.Data from the assay component CCTE_Shafer_MEA_dev_LDH was analyzed into 1 assay endpoint. This assay endpoint, CCTE_Shafer_MEA_dev_LDH, was analyzed in the positive analysis fitting direction relative to DMSO as the negative control and baseline of activity. Using a type of viability reporter, loss-of-signal activity can be used to understand cell viability.
# On the day prior to culture, each well was coated thoroughly with 150 uL of 0.05% polyethyleneimine (PEI, Sigma Cat P3143) in 50 mM HEPES (Sigma Cat H7523) at a pH of 8. The plate was incubated at 37C for one hour. PEI was rinsed out with 500 uL of sterile water three times. Plates were stored at 4C until the day of culture. This culture was plated at a seeding density of 1.5 x 10^5 cells/well on a 48-well MEA plate, prepared as described above. Cells were administered via a 25 uL media/laminin ([…]; Sigma Cat L2020-1MG) drop directly onto the microelectrode array, as adding the cells with the laminin results in better attachment than pre-coating with laminin. After 2 hours, an additional 475 uL of cortical media was added and the cells returned to the incubator. Exposure starts at day 0 of plating and is continued over twelve days of network development until the experiment is terminated. Cells are fed with fresh medium on DIV 5 and 9, following the recordings on those days. The entire volume of media in the well is exchanged and any vehicle or compound treatment is renewed. Complete details are found in OP-NHEERL/ISTD/SBB/TJS/2015-03-r0 (available on request, email shafer.tim@epa.gov). Measurement of the electrical activity is non-invasive, and recordings can be made from the same plate over multiple different days of the culture. In cortical neurons, this allows for the measurement of extracellular action potentials over the period during which networks form in the MEA plate.
SMILES,outcome,AC50
CS(=O)(=O)c1ccc(C(=O)C2C(=O)CCCC2=O)c([N+](=O)[O-])c1,inactive,
C=C(C)CN(CC)c1c([N+](=O)[O-])cc(C(F)(F)F)cc1[N+](=O)[O-],,14.5 µM (active)
CCOP(=O)(OCC)Oc1nc(Cl)c(Cl)cc1Cl,inactive,610 nM (active) and 413 nM (active)
CN/C(=N\[N+](=O)[O-])NCc1cnc(Cl)s1,inactive,
CO/N=C(/C1=NOCCO1)c1ccccc1Oc1ncnc(Oc2ccccc2Cl)c1F,,643 nM (active) and 858 nM (active)
CCCN(CC)CC1COC2(CCC(C(C)(C)C)CC2)O1 (stereo not given),,0.168 µM (active)
CCOC(=O)C(C)OC(=O)c1cc(Oc2ccc(C(F)(F)F)cc2Cl)ccc1[N+](=O)[O-] (stereo not given),inactive,
CC1(C)C(C(=O)OC(C#N)c2cccc(Oc3ccccc3)c2)C1(C)C (stereo not given),,17.8 µM (active)
CCNC(=O)NC(=O)C(C#N)=NOC,inactive,
O=C1C2CC=CCC2C(=O)N1SC(Cl)(Cl)Cl (stereo not given),,15.9 µM (active) and 13.8 µM (active)
O=C(Nc1ccccc1-c1ccc(Cl)cc1)c1cccnc1Cl,inactive,50 µM (active)
Cc1c(COC(=O)[C@@H]2[C@H](/C=C(\Cl)C(F)(F)F)C2(C)C)cccc1-c1ccccc1,,17.5 µM (active) and 11.2 µM (active)
CC1(C)C(C=C(Cl)Cl)C1C(=O)OC(C#N)c1cccc(Oc2ccccc2)c1 (stereo not given),inactive,
COC(=O)N(C(=O)N1CO[C@@]2(C(=O)OC)Cc3cc(Cl)ccc3C2=N1)c1ccc(OC(F)(F)F)cc1,,7.61 µM (active)
CNC(=O)Oc1cccc2ccccc12,,15 µM (active) and 25.1 µM (active)
COP(=S)(OC)SCn1nnc2ccccc2c1=O,,22.7 µM (active)
CCSC(=O)N1CCCCCC1,inactive,
CC(C)=CC1C(C(=O)OCc2coc(Cc3ccccc3)c2)C1(C)C (stereo not given),,14.1 µM (active)
COP(=O)(OC)O/C(C)=C/C(=O)N(C)C,inactive,
COP(=S)(OC)Oc1ccc([N+](=O)[O-])c(C)c1,inactive,
N#CN=C1SCCN1Cc1ccc(Cl)nc1,inactive,
CC(C)(C)C(=O)C(Oc1ccc(Cl)cc1)n1cncn1 (stereo not given),,37.5 µM (active)
CCN(CC)c1nc(C)cc(OP(=S)(OC)OC)n1,,29.2 µM (active)
